The values that follow come from ChEMBL document CHEMBL1961873, “Compounds: GSK PKIS; Assays: Nanosyn kinase panel” (2012).

One assay concerns the target cAMP-dependent protein kinase catalytic subunit alpha (Homo sapiens) (UniProt P17612). The settings on record: at 1 µM.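 Also: mean percent inhibition of PKA.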
As to `C[C@@H](Oc1cc(-n2cnc3ccc(OCC4CCN(C)CC4)cc32)sc1C(N)=O)c1ccccc1Cl`, the inhibition is -1.07%.
Regarding `CCc1cccc(CC)c1/C=C/c1cncc(C(=O)NC)c1`, the inhibition came to 1.06%.
Consider `CS(=O)(=O)CCNCc1cc(-c2cc3c(Nc4ccc(OCc5cccc(F)c5)c(Cl)c4)ncnc3s2)cs1`, for which the inhibition stood at 1.98%.
In the case of `Cc1nnc(-c2ccc(C)c(-c3ccc(C(=O)NCc4ccc(Cl)cc4)cc3)c2)o1`, the inhibition was 0.62%.
With `CN1CCN(CCCNc2nc3ccc(Oc4ccc(NC(=O)Nc5cc(C(F)(F)F)ccc5F)cc4)cc3[nH]2)CC1`, the inhibition was -0.98%.
Consider `NS(=O)(=O)c1ccc(N/N=C2\C(=O)Nc3ccc(-c4cnco4)cc32)cc1`, for which the inhibition was -2.27%.
Regarding `Fc1ccc(-c2ncn(C3CCNCC3)c2-c2ccnc(Oc3ccc4c(c3)OCO4)n2)cc1`, the inhibition came to 37.9%.
Take `COc1ccc(C2=C(N3CCc4ccccc43)C(=O)NC2=O)cc1`: the inhibition was found to be 1.99%.
For `O=C1Nc2ccc(I)cc2C1=Cc1cc(Br)c(O)c(Br)c1`, the inhibition came out at 2.5%.
As for `Fc1ccc(-c2ncn(CCCN3CCOCC3)c2-c2ccncc2)cc1`, the inhibition came to 1.67%.
As to `CN(C)CCCNc1nccc(-c2c(-c3ccc(F)cc3)nn3cc(C(F)(F)F)ccc23)n1`, the inhibition was -2.98%.
For `COc1cccc(/C=N/Nc2ncnc3c2cnn3-c2cccc(OC)c2)c1`, the inhibition worked out at 1.21%.
On to `O=C1Nc2ccccc2/C1=C/Nc1ccc(-n2cncn2)cc1`, for which the inhibition worked out at 4.31%.
For `COc1cc2ncn(-c3cc(OCc4cccs4)c(C(N)=O)s3)c2cc1OC`, the inhibition was -2.23%.
On the same count and under the same terms, the result for `Fc1ccc(-c2nc3n(c2-c2ccncc2)CCS3)cc1` reads 0.45%; that for `O=C1NC(=O)C(c2cccc(Cl)c2)=C1Nc1ccc(Cl)c(C(=O)O)c1`, 1.05%.
Regarding `Fc1ccc(-c2ncn(C3CCNCC3)c2-c2ccnc(Oc3ccc(Oc4ccccc4)cc3)n2)cc1`, the inhibition stood at 24.9%.
`COc1ccc(-c2ccc3c(NC(=O)C4CC4)n[nH]c3n2)cc1`: the inhibition was 1.22%.
On to `CN(c1ccc(NC(=O)Nc2c(Cl)cccc2Cl)cc1)c1ccnc(Nc2cccc(CS(C)(=O)=O)c2)n1`, for which the inhibition amounted to 3.01%.
Turning to `Fc1ccc(-c2ncn(C3CCNCC3)c2-c2ccnc(Oc3ccc(F)c(F)c3)n2)cc1`, the inhibition was 9.25%.
`Cc1ccc(NC(=O)c2ccoc2)cc1-c1ccc(C(=O)NCC2CC2)cc1`: the inhibition stood at 2.23%.
Regarding `NCc1ccc(-n2c(-c3nonc3N)nc3cnccc32)cc1`, the inhibition came out at 56.1%.
For the molecule `NC(=O)c1ccc(Oc2nccc(-c3c(-c4ccc(F)cc4)ncn3C3CCNCC3)n2)cc1`, the inhibition came to 43%.
As to `CCc1nccc2c1nc(-c1nonc1N)n2CC`, the inhibition amounted to 4.19%.
For the molecule `CCC(=O)Nc1ccc(C)c(-c2ccc(C(=O)NCC3CC3)cc2)c1`, the inhibition stood at 1.49%.
In the case of `CN(C)CCOc1ccc(-c2cc(-c3ccc4c(c3)CCC4=NO)c(-c3ccncc3)o2)cc1`, the inhibition amounted to 21%.
With `Nc1nccc(-c2c(-c3ccc(F)cc3)ncn2C2CCC(O)CC2)n1` (stereo not drawn), the inhibition worked out at 48.4%.
Still for that read-out and setting: then `COc1ccc2cc(-c3c(-c4ccncc4)nc(-c4ccc([S+](C)[O-])cc4C)n3C)ccc2c1` (stereo not drawn), with 21.8%; and `CCS(=O)(=O)c1ccc(OC)c(Nc2ncc(-c3cccc(-c4ccccc4F)c3)o2)c1`, with 1.3%.
Take `NS(=O)(=O)c1ccc(Nc2cc(-c3ccc(O)c(F)c3)n[nH]2)cc1`: the inhibition was -0.83%.
Turning to `O=C(Nc1n[nH]c2cc(-c3cc(F)ccc3F)ccc12)C1CC1`, the inhibition amounted to 0.93%.
Still for that read-out and setting: the result for `NS(=O)(=O)c1ccc(N/N=C2\C(=O)Nc3ccc(C(=O)NCCCn4ccnc4)cc32)cc1` reads 2.8%; that for `CCN(CC)Cc1ccc(Nc2nccc(-c3cnn4ncccc34)n2)cc1`, 4.26%.
On to `COc1ccc2ncn(-c3cc(O[C@H](C)c4ccccc4Cl)c(C(N)=O)s3)c2c1`, for which the inhibition was -1%.

The next assay deals with Protein kinase C alpha type (Homo sapiens) (UniProt P17252). The conditions noted are these: at 0.1 µM.
As to `C[C@@H](Oc1cc(-n2cnc3ccc(OCC4CCN(C)CC4)cc32)sc1C(N)=O)c1ccccc1Cl`, the inhibition was determined as 1.11%.
`CCc1cccc(CC)c1/C=C/c1cncc(C(=O)NC)c1`: the inhibition was 1.01%.
With `CS(=O)(=O)CCNCc1cc(-c2cc3c(Nc4ccc(OCc5cccc(F)c5)c(Cl)c4)ncnc3s2)cs1`, the inhibition was found to be 0.73%.
With `Cc1nnc(-c2ccc(C)c(-c3ccc(C(=O)NCc4ccc(Cl)cc4)cc3)c2)o1`, the inhibition was -3.05%.
Regarding `CN1CCN(CCCNc2nc3ccc(Oc4ccc(NC(=O)Nc5cc(C(F)(F)F)ccc5F)cc4)cc3[nH]2)CC1`, the inhibition is -2.39%.
On to `NS(=O)(=O)c1ccc(N/N=C2\C(=O)Nc3ccc(-c4cnco4)cc32)cc1`, for which the inhibition is -4.06%.
Regarding `Fc1ccc(-c2ncn(C3CCNCC3)c2-c2ccnc(Oc3ccc4c(c3)OCO4)n2)cc1`, the inhibition was 1.59%.
On to `COc1ccc(C2=C(N3CCc4ccccc43)C(=O)NC2=O)cc1`, for which the inhibition stood at 1.46%.
Same read-out and setting: then `O=C1Nc2ccc(I)cc2C1=Cc1cc(Br)c(O)c(Br)c1`, with 0.27%; and `Fc1ccc(-c2ncn(CCCN3CCOCC3)c2-c2ccncc2)cc1`, with 1.44%; and `CN(C)CCCNc1nccc(-c2c(-c3ccc(F)cc3)nn3cc(C(F)(F)F)ccc23)n1`, with -2.9%.
In the case of `COc1cccc(/C=N/Nc2ncnc3c2cnn3-c2cccc(OC)c2)c1`, the inhibition came to 0.12%.
Take `O=C1Nc2ccccc2/C1=C/Nc1ccc(-n2cncn2)cc1`: the inhibition was 0.43%.
The same measure, in the same setting: the result for `COc1cc2ncn(-c3cc(OCc4cccs4)c(C(N)=O)s3)c2cc1OC` reads -2.88%.
Regarding `Fc1ccc(-c2nc3n(c2-c2ccncc2)CCS3)cc1`, the inhibition is -2.53%.
Take `O=C1NC(=O)C(c2cccc(Cl)c2)=C1Nc1ccc(Cl)c(C(=O)O)c1`: the inhibition was found to be 0.36%.
Same read-out and setting: the result for `Fc1ccc(-c2ncn(C3CCNCC3)c2-c2ccnc(Oc3ccc(Oc4ccccc4)cc3)n2)cc1` reads 1.36%; that for `COc1ccc(-c2ccc3c(NC(=O)C4CC4)n[nH]c3n2)cc1`, -0.95%; that for `CN(c1ccc(NC(=O)Nc2c(Cl)cccc2Cl)cc1)c1ccnc(Nc2cccc(CS(C)(=O)=O)c2)n1`, 1.14%.
For the molecule `Fc1ccc(-c2ncn(C3CCNCC3)c2-c2ccnc(Oc3ccc(F)c(F)c3)n2)cc1`, the inhibition is -3.02%.
Turning to `Cc1ccc(NC(=O)c2ccoc2)cc1-c1ccc(C(=O)NCC2CC2)cc1`, the inhibition was -0.03%.
In the case of `NCc1ccc(-n2c(-c3nonc3N)nc3cnccc32)cc1`, the inhibition was found to be 4.7%.
On to `NC(=O)c1ccc(Oc2nccc(-c3c(-c4ccc(F)cc4)ncn3C3CCNCC3)n2)cc1`, for which the inhibition came to 1.16%.
For the molecule `CCc1nccc2c1nc(-c1nonc1N)n2CC`, the inhibition turned out to be 1.25%.
Still for that read-out and setting: then `CCC(=O)Nc1ccc(C)c(-c2ccc(C(=O)NCC3CC3)cc2)c1`, with -0.25%; and `CN(C)CCOc1ccc(-c2cc(-c3ccc4c(c3)CCC4=NO)c(-c3ccncc3)o2)cc1`, with -0.04%.
Regarding `Nc1nccc(-c2c(-c3ccc(F)cc3)ncn2C2CCC(O)CC2)n1` (stereo not drawn), the inhibition turned out to be 0.74%.
For `COc1ccc2cc(-c3c(-c4ccncc4)nc(-c4ccc([S+](C)[O-])cc4C)n3C)ccc2c1` (stereo not drawn), the inhibition is 0.33%.
On the same count and under the same terms, then `CCS(=O)(=O)c1ccc(OC)c(Nc2ncc(-c3cccc(-c4ccccc4F)c3)o2)c1`, with 1.13%; and `NS(=O)(=O)c1ccc(Nc2cc(-c3ccc(O)c(F)c3)n[nH]2)cc1`, with -0.97%.
With `O=C(Nc1n[nH]c2cc(-c3cc(F)ccc3F)ccc12)C1CC1`, the inhibition worked out at 0.67%.
Take `NS(=O)(=O)c1ccc(N/N=C2\C(=O)Nc3ccc(C(=O)NCCCn4ccnc4)cc32)cc1`: the inhibition came to 0.48%.
In the case of `CCN(CC)Cc1ccc(Nc2nccc(-c3cnn4ncccc34)n2)cc1`, the inhibition was 0.47%.
With `COc1ccc2ncn(-c3cc(O[C@H](C)c4ccccc4Cl)c(C(N)=O)s3)c2c1`, the inhibition is -2.81%.

In general, inhibition refers to the relative decrease from the control value, in per cent.
